Most compounds without a hit are left out; they make up all but 6.1% or so of the library.
TGFb inhibitor: inhibitors of TGF-b signaling | Potency, µM (titrated, usually from 46.1 µM), actives largely listed as inhibitors | HepG2 CAGA-GFP TGF-b/SMAD3 reporter, GFP fluorescence, 18 h; TGF-beta stimulated, 500 pg/mL final | 410,000 tested, 1.2% active; also: nearly all actives have a fitted effect of over 65% in size
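GFP signal (ex488/em500-530) from TGF-beta-stimulated HEPG2 CAGA-GFP cells, 500 pg/mL final, 18 h at 37 degrees C in DMEM plus 1% FBS, normalized to unstimulated and DMSO-stimulated controls.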
S2 tox: viability counter-screen for ATXN expression inhibitors. S2 cells (HEK-293 line with an ATXN2-luciferase reporter) viability, CellTiter-Fluor protease fluorescence, 24 h. Potency, µM (series often up to 56.7 µM), most hits filed as cytotoxic. 400,000 tested, 0.49% active. AID 651635; also: nearly all actives have a fitted effect of over 40% in size
Gal4-VP16 FLuc: Gal4-VP16 reporter inhibition counter-screen; Drosophila S2 Gal4-VP16 UAS-luciferase, luminescence, 20 h; Potency, µM (doses to about 53.6 µM), usual class: inhibitors; 310,000 tested, 3.5% active; AID 2546;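 also: Gal4-VP16 expression switched on by copper sulfate through the metallothionein promoter; nearly all actives have a fitted effect of over 50% in size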
ATXN2 expr inh: reduces ATXN2 reporter expression in HEK-293 cells; AID 1745845; Potency, µM (titrated, usually from 57 µM), actives largely listed as inhibitors; HEK-293 ATXN2-luciferase reporter, luminescence, 24 h; 360,000 tested, 0.72% active; also: nearly all actives have a fitted effect of over 55% in size
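ATXN2-luciferase reporter cells (luciferase flanked by upstream and downstream ATXN2 gene portions) were treated 24 h at 37 °C with compounds at up to 57 uM. SteadyGlo luminescence gave expression; GF-AFC fluorescence gave viability.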
RORgamma inh: ROR gamma (mouse) transcription inhibition | 310,000 tested, 5.4% active | Potency, µM (top dose mostly 53.6 µM), most hits filed as inhibitors | AID 2551 | P51450 | Drosophila S2 Gal4-RORgamma UAS-luciferase reporter, 20 h; also: nearly all actives have a fitted effect of over 60% in size
Target sequence (P51450 whole entry, looked up, the tested form may be a part): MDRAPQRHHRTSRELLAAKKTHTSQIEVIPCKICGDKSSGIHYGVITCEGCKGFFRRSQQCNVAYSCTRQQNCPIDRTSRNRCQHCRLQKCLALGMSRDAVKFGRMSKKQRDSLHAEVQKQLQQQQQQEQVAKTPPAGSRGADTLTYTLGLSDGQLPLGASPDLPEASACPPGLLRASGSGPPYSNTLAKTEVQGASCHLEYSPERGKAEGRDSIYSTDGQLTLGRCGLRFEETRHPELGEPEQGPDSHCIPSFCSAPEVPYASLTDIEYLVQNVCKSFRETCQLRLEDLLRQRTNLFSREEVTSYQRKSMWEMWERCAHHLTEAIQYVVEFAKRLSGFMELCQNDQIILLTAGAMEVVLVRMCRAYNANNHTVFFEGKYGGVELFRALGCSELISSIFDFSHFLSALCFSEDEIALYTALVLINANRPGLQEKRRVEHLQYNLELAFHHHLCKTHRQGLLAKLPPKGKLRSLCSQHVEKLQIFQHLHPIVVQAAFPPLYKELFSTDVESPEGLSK
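ROR gamma transcriptional activity was tracked as Gal4-UAS luciferase output in stably transfected Drosophila Schneider cells, with compound added 1 hr before 700 uM copper sulfate induction and a 20 hr ambient-temperature incubation.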
HepG2 viability: kills HepG2 cells in TGF-b inhibitor counter-screen; HepG2 CAGA-GFP viability, ATP luminescence, 18 h; Potency, µM (titrated, usually from 46.1 µM), actives largely listed as cytotoxic; 410,000 tested, 0.76% active
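HepG2 CAGA-GFP cells (1000/well, DMEM with 1% FBS) received compound, then TGF-beta at 500 pg/mL final, and were incubated 18 hours at 37 degrees C. Viability was read by CellTiter-Glo luminescence. Media-only wells were set as complete cell-killing and DMSO as no toxicity.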
Numbers stand for hits; . = inactive; ? = inconclusive; / = no result given; [ ] = dose if it differs, or a comment. Calls follow the shape of the dose curve; as a rule, active = well fitted curve in the direction sought with a large enough effect; inconclusive = small, poorly fitted or top-dose-only effect, or another doubt; inactive = no such curve, though single readings can be large; an effect the other way counts as inactive or inconclusive.

SMILES	TGFb inhibitor	S2 tox	Gal4-VP16 FLuc	ATXN2 expr inh	RORgamma inh	HepG2 viability
COc1ccc(CCNC(=O)c2nc(-c3ccc(Cl)cc3)n3c2CCCCC3)c(OC)c1	8.9µM	?	/	?	/	.
COc1ccc(NC(=O)CSc2ccc3nc(-c4ccccc4)cn3n2)c(OC)c1	?	?	/	.	/	.
C/C(=N/NC(=O)c1ccncc1)c1cc2ccc(O)cc2oc1=O	.	/	.	.	.[10 µM]	.
Cn1c2ccccc2c(=O)c2cc(C#Cc3ccc(N)cc3)ccc21	?	?	.	.	.	.
COc1ccc(C(=O)/C=C/c2ccsc2)cc1CSCC(=O)O	.	.	10µM	.	10µM	.
O=C(NCC(c1ccc(Cl)cc1)N1CCCCC1)c1ccccc1F (centres undefined)	.	.	/	.	/	.
O=C(CNc1cccc([N+](=O)[O-])c1)N/N=C/c1ccc([N+](=O)[O-])o1	7.1µM	.	.[10 µM]	?	.	.
Cc1ccc(NC(=S)N=Nc2c(O)n(C)c3ccc(S(=O)(=O)N4CCOCC4)cc23)cc1C	.	.	3.2µM	.	0.71µM	.
O=S(=O)(c1cccc(C(F)(F)F)c1)n1c(/C=C/c2ccccc2)nc2ccccc21	.	/	/	/	/	.
Cc1ccc(O)c(N=Nc2ccccc2)n1	.	?	2.8µM	.	1µM	.
COc1ccc(C(=O)NC(CO)c2nnc(SCc3ccc(Cl)c(Cl)c3)n2C)cc1 (centres undefined)	.	?	.	.	.	.
Cc1cccc(NC(=S)NCc2cccn2C)c1	.	.	.	.	?	.
O=c1c2cc(Cl)ccc2nc(-c2ccccc2Cl)n1O	.	.	20µM	.	?	.
COc1ccc(C)cc1-n1nnnc1SCc1nc(N)nc(N(C)C)n1	11µM	.	/	.	/	.
Cc1ccc(C)c(N2CCN(C(=O)CSCc3ccccc3Cl)CC2)c1	?	/	/	/	/	.
Cc1ccc(Nc2nc(N)c([N+](=O)[O-])c(NCc3ccco3)n2)cc1C	16µM	?	.	.	?	.
Cc1ccc(NC(=O)CN2C(=O)COc3ccc(S(=O)(=O)NC4CCCC4)cc32)c(Cl)c1	.	?	/	.	/	.
COc1cccc(NC(=S)N(CCCN2CCOCC2)C(C)c2cc3ccccc3o2)c1 (centres undefined)	.	.	?	/	11µM	.
CC(=O)c1ccc(C(=O)NCC2Cc3cccc(-c4ncccn4)c3O2)cc1 (centres undefined)	/	.	/	/	/	/
CS(=O)(=O)N1CCN(/[N+]([O-])=N/Oc2ccc([N+](=O)[O-])cc2[N+](=O)[O-])CC1 (tested in a mixture with another compound)	.	/	/	/	/	.
CSc1ccc(/C=N/NC(=O)CNc2ccc3ccccc3c2)cc1	?	.	.	.	.	.
CCc1ccccc1NC1Nc2cc(C)nn2S1 (centres undefined)	.	.	12.6µM	.	5.62µM	.
O=C(NC1CC(=O)N(c2ccc(Cl)cc2)C1)c1ccc2c(c1)OCO2 (centres undefined)	.	/	/	/	/	.
O=C(Nc1ccc([N+](=O)[O-])cc1)C(=O)Nc1cccc(C(=O)O)c1	.	.	1µM	/	0.35µM	.
COc1cc(/C=C/C(=O)c2ccccc2O)cc(OC)c1OC	?	.	?	.	2µM	.
SMILES	TGFb inhibitor	S2 tox	Gal4-VP16 FLuc	ATXN2 expr inh	RORgamma inh	HepG2 viability
CCC(Sc1nnc(-c2ccc(C)c(Cl)c2)n1CC)C(=O)Nc1nccs1 (centres undefined)	.	.	?	.	12.6µM	.
COc1ccc(C(=O)Nc2sc(C(=O)N(C)C)c(C)c2C#N)cc1[N+](=O)[O-]	.	.	15.8µM	.	?	.
CCOC(=O)c1c(C)oc2ncnc(Nc3cc(Cl)ccc3OC)c12	.	.	/	.	/	.
Cc1oc(-c2ccccc2F)nc1Cn1c(SCc2cccc(Cl)c2)nc2ccncc21	17.8µM	/	/	/	/	.
C[C@H]1O[C@@H](O[C@H]2[C@@H](O)C[C@H](O[C@H]3[C@@H](O)C[C@H](O[C@H]4CC[C@@]5(C)[C@H](CC[C@@H]6[C@@H]5C[C@@H](O)[C@]5(C)[C@@H](C7=CC(=O)OC7)CC[C@]65O)C4)O[C@@H]3C)O[C@@H]2C)C[C@H](O)[C@@H]1O	?	?	.	0.32µM	1.6µM	.
COc1cc(/C=N\NC(=O)CC#N)ccc1OC/C=C/c1ccccc1	.	.	?	?	.	.
Nc1nonc1-n1nnc(C(=O)N/N=C/c2ccccn2)c1-c1ccccc1	.	.	/	.	/	.
CCn1c(=O)n(-c2ccc(F)c(Cl)c2)c(=O)c2sc3ccccc3c21	.	.	/	.	/	.
Cc1ccc(/C=N/N=C2/NC(=O)C(CC(=O)Nc3ccccc3)S2)o1 (centres undefined)	.	.	.[10 µM]	.	11µM	.
COc1ccc(CCN2C(=O)C3C4C=CC(C5CC45)C3C2=O)cc1OC (centres undefined)	.	.	.	.	.	.
CCn1c(C)nc2cc(C(=O)N/N=C(\C)c3ccccc3O)ccc21	.	/	0.63µM	/	0.63µM	.
CCCCn1c(-c2csc(CC)c2)n[nH]c1=S	.	.	?	.	0.794µM	.
CC(c1ccccc1)n1cnc2ccccc21 (centres undefined)	.	.	.	.	13µM	.
Cc1cccc(C)c1-n1nnnc1SCc1nc(N)nc(N(C)C)n1	5.6µM	.	/	.	/	.
COc1cc(/C=N/NC(=S)NCc2ccccc2)ccc1OCC#N	.	.	?	.	10µM	.
CCN(Cc1ccccc1)C(=O)CN1C(=O)COc2ccc(S(=O)(=O)N(CC)CC)cc21	.	.	/	.	/	.
COc1ccc(-n2c(-c3ccc(Cl)cc3Cl)n[nH]c2=S)c(OC)c1	.	.	6.31µM	.	3.98µM	.
Cc1ccc(-c2nc(NC(=O)c3nn(C)cc3[N+](=O)[O-])sc2C)cc1	?	?	.	?	.	.
Cc1ccc(N2CCN(C(=O)C3CCCN(c4ncnc5c4nc4n5CCCCC4)C3)CC2)c(C)c1 (centres undefined)	.	.	.	/	.	.
CCOc1ccc(NC(=O)c2cc3c(C)nc4ccccc4c3o2)cc1	.	.	.	.	.	.
CCOC(=O)N1CCN(C(=O)c2ccc3c(=O)n(Cc4ccc(OC)cc4)c(=S)[nH]c3c2)CC1	.	.	?	.	.	.
CCn1c(C)nc2cc(C(=O)NNC(=S)Nc3ccc(C)cc3)ccc21	.	.	?	.	.	.
Cc1cccc(CCNC(=O)c2nc(-c3ccc(Cl)cc3)n3c2CCCCC3)c1	?	?	/	.	/	.
Cc1ccc(NC(=S)Nc2cc(C(=O)O)ccc2N2CC3CC(C2)c2cccc(=O)n2C3)cc1C (centres undefined)	.	.	20µM	.	5µM	.
CCn1ccnc1CN(C)Cc1cn(-c2cc(C)ccc2C)nc1-c1ccccc1	?	?	.	.	.	.
CCCCC1CN(CCNC(=O)c2ccccn2)Cc2ccccc2O1 (centres undefined)	/	.	/	/	/	/
CCOc1cccc(N)c1	.	.	.	.	.	.
CCn1cc(Cl)c(C(=O)Nc2nc3ccccc3n2CCN2CCCCC2)n1	.	.	8.9µM	.	10µM	.

Compound activity as filed in PubChem BioAssay.
